Our source for the binding signal values is publication PMC7862700, “An all-to-all approach to the identification of sequence-specific readers for epigenetic DNA modifications on cytosine”.

What all share (assay): DAPPL (digital affinity profiling via proximity ligation, sequencing); 10 mM Tris-HCl pH 7.5, 50 mM NaCl, 1 mM DTT, 4% glycerol, room temperature, 30 min; GST-TFs on glutathione beads, 16-mer random dsDNA library, 0.1% formaldehyde crosslink after washing; high values mean tight binding
What all share (details): protein: recombinant; tags: N-terminal GST; dsDNA, one strand shown

The target in test [1] is T1, FLI1 (Homo sapiens, UniProt Q01543 1-452).
T1 sequence: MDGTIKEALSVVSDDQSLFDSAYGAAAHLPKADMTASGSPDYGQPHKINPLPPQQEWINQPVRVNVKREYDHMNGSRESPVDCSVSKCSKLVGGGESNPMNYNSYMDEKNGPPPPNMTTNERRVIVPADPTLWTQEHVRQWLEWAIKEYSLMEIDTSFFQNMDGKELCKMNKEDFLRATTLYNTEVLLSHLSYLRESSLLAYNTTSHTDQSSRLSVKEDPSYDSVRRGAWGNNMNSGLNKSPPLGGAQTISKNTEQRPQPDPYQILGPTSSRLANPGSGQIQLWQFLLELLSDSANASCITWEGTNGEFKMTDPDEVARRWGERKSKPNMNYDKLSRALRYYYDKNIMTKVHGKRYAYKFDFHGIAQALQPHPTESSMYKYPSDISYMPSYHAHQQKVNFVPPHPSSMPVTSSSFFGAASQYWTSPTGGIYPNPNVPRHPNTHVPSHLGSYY
Put shortly:
(§1)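 Pools were built from human transcription factors expressed in yeast as GST fusions, captured on glutathione beads and DNA-barcoded, along with a tag-only sample. Incubation with 200 nmole of a 16-mer random double-stranded DNA library lasted 30 min at room temperature in Tris/NaCl/DTT/glycerol buffer, and was followed by washing, 0.1% formaldehyde crosslinking, proximity ligation, PCR amplification and Illumina NextSeq500 sequencing. Binding signal is the quotient of each hexamer's read frequency for a factor and its frequency for the tag-only sample.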

Test [2] has as its target T2, ELK1 (Homo sapiens, UniProt P19419 1-428).
T2 sequence: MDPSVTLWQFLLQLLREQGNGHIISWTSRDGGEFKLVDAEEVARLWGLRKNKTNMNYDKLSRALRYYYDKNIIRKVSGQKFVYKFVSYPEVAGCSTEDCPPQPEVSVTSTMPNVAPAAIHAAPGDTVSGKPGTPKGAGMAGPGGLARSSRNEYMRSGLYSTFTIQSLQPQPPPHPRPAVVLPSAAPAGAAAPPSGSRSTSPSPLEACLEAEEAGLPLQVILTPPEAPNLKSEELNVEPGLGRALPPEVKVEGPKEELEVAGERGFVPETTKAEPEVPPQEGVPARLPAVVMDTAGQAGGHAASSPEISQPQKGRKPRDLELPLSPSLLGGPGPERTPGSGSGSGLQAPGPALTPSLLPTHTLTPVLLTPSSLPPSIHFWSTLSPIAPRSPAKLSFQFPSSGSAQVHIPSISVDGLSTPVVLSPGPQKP
Put shortly:
as §1

Test [3] concerns the target T3, GABPA (Homo sapiens, UniProt Q06546 1-454).
T3 sequence: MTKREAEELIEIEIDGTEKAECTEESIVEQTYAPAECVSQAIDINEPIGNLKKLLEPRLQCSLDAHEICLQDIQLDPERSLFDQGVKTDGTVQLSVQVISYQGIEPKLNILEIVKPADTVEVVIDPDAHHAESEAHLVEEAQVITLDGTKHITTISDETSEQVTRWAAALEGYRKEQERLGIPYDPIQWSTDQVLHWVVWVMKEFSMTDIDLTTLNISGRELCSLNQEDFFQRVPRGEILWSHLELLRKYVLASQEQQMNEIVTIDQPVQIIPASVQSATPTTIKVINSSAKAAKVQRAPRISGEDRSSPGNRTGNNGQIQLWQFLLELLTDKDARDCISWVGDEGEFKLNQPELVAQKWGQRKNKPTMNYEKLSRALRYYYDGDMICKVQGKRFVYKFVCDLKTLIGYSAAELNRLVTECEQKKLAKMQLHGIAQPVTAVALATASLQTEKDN
The method, boiled down:
as §1

In test [4] the target is T4, ERG (Homo sapiens, UniProt P11308 1-479).
T4 sequence: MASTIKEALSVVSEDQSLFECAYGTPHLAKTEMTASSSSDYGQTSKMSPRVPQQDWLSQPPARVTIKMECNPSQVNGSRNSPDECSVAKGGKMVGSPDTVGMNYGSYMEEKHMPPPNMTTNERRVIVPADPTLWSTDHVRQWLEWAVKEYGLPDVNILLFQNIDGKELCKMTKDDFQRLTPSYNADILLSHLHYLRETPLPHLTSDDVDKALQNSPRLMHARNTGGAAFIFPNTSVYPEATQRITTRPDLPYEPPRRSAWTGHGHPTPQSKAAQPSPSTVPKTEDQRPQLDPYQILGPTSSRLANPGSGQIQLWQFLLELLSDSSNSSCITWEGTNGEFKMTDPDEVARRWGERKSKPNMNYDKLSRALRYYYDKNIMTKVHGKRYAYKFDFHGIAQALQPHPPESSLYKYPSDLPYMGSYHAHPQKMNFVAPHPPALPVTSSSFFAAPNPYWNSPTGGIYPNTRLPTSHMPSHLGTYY
Put shortly:
as §1

The target of test [5] is ELF1 (Homo sapiens, UniProt P32519 1-619). Put shortly:
as §1

Test [6] deals with T5, EHF (Homo sapiens, UniProt Q9NZC4 1-300).
T5 sequence: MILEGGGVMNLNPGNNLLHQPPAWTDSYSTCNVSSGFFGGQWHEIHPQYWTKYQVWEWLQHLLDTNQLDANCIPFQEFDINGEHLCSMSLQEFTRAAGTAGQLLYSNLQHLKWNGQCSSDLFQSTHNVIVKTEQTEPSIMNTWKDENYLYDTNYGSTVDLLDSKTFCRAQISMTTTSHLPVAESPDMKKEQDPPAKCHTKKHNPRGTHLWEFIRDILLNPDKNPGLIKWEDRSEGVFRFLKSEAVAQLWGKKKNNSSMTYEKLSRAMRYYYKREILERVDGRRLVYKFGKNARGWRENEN
The method, boiled down: as §1

In test [7] the target is SPI1 (Homo sapiens, UniProt P17947 1-270). The method, boiled down:
as §1

Test [8] deals with SPIB (Homo sapiens, UniProt Q01892 1-262). Put shortly:
as §1

The target of test [9] is T6, ELK3 (Homo sapiens, UniProt P41970 1-407).
T6 sequence: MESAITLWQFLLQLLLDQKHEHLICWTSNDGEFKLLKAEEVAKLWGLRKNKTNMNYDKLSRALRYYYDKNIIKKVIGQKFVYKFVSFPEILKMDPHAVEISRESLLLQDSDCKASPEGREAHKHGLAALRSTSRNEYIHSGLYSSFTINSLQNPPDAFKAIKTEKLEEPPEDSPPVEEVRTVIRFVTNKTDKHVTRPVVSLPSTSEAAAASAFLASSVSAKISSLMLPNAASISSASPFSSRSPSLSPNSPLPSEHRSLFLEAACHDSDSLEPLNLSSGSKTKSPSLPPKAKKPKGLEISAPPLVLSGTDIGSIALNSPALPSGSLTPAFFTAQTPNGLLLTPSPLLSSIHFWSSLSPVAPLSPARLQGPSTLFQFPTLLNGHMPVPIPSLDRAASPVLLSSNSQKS
Put shortly:
as §1

Chain of ELF1 (P32519 whole entry): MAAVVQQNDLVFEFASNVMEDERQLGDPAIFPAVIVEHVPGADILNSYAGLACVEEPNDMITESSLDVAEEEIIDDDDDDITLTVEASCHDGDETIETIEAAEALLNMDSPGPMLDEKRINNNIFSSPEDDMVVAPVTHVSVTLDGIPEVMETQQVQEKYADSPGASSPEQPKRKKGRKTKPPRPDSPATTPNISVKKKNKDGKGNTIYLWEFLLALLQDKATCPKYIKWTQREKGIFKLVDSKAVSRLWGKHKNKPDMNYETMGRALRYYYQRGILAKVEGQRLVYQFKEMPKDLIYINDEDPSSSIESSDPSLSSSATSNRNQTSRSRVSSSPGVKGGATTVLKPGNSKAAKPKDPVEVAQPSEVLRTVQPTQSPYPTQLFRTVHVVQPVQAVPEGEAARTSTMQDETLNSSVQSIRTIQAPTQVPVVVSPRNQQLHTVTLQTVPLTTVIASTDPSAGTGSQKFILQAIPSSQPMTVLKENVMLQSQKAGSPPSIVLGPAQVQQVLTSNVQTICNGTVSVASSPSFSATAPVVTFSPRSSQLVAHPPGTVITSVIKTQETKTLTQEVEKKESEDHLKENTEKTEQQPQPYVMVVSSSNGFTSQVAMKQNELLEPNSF
Chain of SPIB (Q01892 whole entry): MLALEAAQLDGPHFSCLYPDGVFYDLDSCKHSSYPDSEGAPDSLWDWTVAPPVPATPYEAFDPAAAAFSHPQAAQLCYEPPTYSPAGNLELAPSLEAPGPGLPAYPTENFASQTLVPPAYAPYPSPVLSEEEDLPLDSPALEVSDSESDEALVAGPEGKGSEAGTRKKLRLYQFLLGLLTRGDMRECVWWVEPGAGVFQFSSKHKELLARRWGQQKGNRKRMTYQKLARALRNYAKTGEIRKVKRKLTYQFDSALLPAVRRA

Turning to GGAACT, the binding signal is 1.83 fold enrichment (6-mer frequency, TF over GST control) in test [1]; 1.8 fold enrichment (6-mer frequency, TF over GST control) in test [2]; 1.61 fold enrichment (6-mer frequency, TF over GST control) in test [3]; 1.89 fold enrichment (6-mer frequency, TF over GST control) in test [4]; 1.72 fold enrichment (6-mer frequency, TF over GST control) in test [5]; 1.8 fold enrichment (6-mer frequency, TF over GST control) in test [6]. The binding signal in test [7] was 2.42 fold enrichment (6-mer frequency, TF over GST control); in test [8] it was 2.03 fold enrichment (6-mer frequency, TF over GST control); in test [9], 1.7 fold enrichment (6-mer frequency, TF over GST control).
With CTTACG, the binding signal was 1.16 fold enrichment (6-mer frequency, TF over GST control) in [1]; 1.15 fold enrichment (6-mer frequency, TF over GST control) in test [2]; 1.11 fold enrichment (6-mer frequency, TF over GST control) in test [3]; 1.02 fold enrichment (6-mer frequency, TF over GST control) in test [4]; 1.1 fold enrichment (6-mer frequency, TF over GST control) in test [5]; 1.07 fold enrichment (6-mer frequency, TF over GST control) in [6]. In addition, the binding signal in test [7] is 1.09 fold enrichment (6-mer frequency, TF over GST control); in test [8], 1.06 fold enrichment (6-mer frequency, TF over GST control); in [9], 1.07 fold enrichment (6-mer frequency, TF over GST control).
In the case of TCATGC, the binding signal in test [1] was 1.17 fold enrichment (6-mer frequency, TF over GST control); in [2] it was 1.22 fold enrichment (6-mer frequency, TF over GST control); in [3], 1.19 fold enrichment (6-mer frequency, TF over GST control); in test [4], 1.11 fold enrichment (6-mer frequency, TF over GST control); in test [5] it was 1.11 fold enrichment (6-mer frequency, TF over GST control); in [6], 1.15 fold enrichment (6-mer frequency, TF over GST control). For the same sequence, the binding signal was 1.07 fold enrichment (6-mer frequency, TF over GST control) in test [7]; 1.2 fold enrichment (6-mer frequency, TF over GST control) in test [8]; 1.1 fold enrichment (6-mer frequency, TF over GST control) in test [9].
For the sequence ACTCAC, the binding signal in [1] is 1.22 fold enrichment (6-mer frequency, TF over GST control); in test [2], 1.31 fold enrichment (6-mer frequency, TF over GST control); in test [3], 1.27 fold enrichment (6-mer frequency, TF over GST control); in [4] it was 1.17 fold enrichment (6-mer frequency, TF over GST control); in test [5], 1.18 fold enrichment (6-mer frequency, TF over GST control); in test [6], 1.24 fold enrichment (6-mer frequency, TF over GST control). Besides, the binding signal in test [7] is 1.23 fold enrichment (6-mer frequency, TF over GST control); in [8] it was 1.44 fold enrichment (6-mer frequency, TF over GST control); in test [9] it was 1.35 fold enrichment (6-mer frequency, TF over GST control).
As to TGCGAA, the binding signal in [1] is 1.21 fold enrichment (6-mer frequency, TF over GST control); in test [2], 1.2 fold enrichment (6-mer frequency, TF over GST control); in test [3] it was 1.07 fold enrichment (6-mer frequency, TF over GST control); in [4], 1.16 fold enrichment (6-mer frequency, TF over GST control); in test [5], 1.23 fold enrichment (6-mer frequency, TF over GST control); in test [6], 1.18 fold enrichment (6-mer frequency, TF over GST control). Further, the binding signal in test [7] was 1.26 fold enrichment (6-mer frequency, TF over GST control); in [8], 1.22 fold enrichment (6-mer frequency, TF over GST control); in test [9], 1.07 fold enrichment (6-mer frequency, TF over GST control).
For TAGGTT, the binding signal in [1] is 1.13 fold enrichment (6-mer frequency, TF over GST control); in test [2], 1.04 fold enrichment (6-mer frequency, TF over GST control); in test [3], 1 fold enrichment (6-mer frequency, TF over GST control); in [4], 1.11 fold enrichment (6-mer frequency, TF over GST control); in test [5] it was 1.08 fold enrichment (6-mer frequency, TF over GST control); in test [6] it was 1.08 fold enrichment (6-mer frequency, TF over GST control). For the same sequence, the binding signal in test [7] is 1.14 fold enrichment (6-mer frequency, TF over GST control); in test [8], 1.13 fold enrichment (6-mer frequency, TF over GST control); in test [9], 1.16 fold enrichment (6-mer frequency, TF over GST control).
Consider ATACGT, for which the binding signal is 1.12 fold enrichment (6-mer frequency, TF over GST control) in test [1]; 1.14 fold enrichment (6-mer frequency, TF over GST control) in test [2]; 1.11 fold enrichment (6-mer frequency, TF over GST control) in test [3]; 1.09 fold enrichment (6-mer frequency, TF over GST control) in test [4]; 1.11 fold enrichment (6-mer frequency, TF over GST control) in test [5]; 1.24 fold enrichment (6-mer frequency, TF over GST control) in test [6]. The binding signal in [7] is 1.06 fold enrichment (6-mer frequency, TF over GST control); in test [8], 1.13 fold enrichment (6-mer frequency, TF over GST control); in test [9], 1.12 fold enrichment (6-mer frequency, TF over GST control).
